# From PubChem BioAssay (NCATS)
# Inconclusive results are not listed. Where a call stands in place of a potency, no number is given. Calls of active or inactive are those of the source. The call rests on the fitted dose curve; in most records, active means well fitted cell-killing curve with a large enough effect; inconclusive means small, poorly fitted or top-dose-only effect; inactive means no such curve, though single readings can be large or run the other way.
# Test: qHTS of pediatric cancer cell lines to identify multiple opportunities for drug repurposing: Primary screen for SK-N-SH cells (AID 1347098); further: nearly all actives have a fitted effect of over 65% in size
# Conditions: SK-N-SH viability, CellTiter-Glo luminescence, 48 h; series mostly up to 57 µM
# Description: Drug repurposing or repositioning has been offered as a strategy for drug development in oncology programs. This approach has special potential for childhood cancers and other rare or orphan diseases, where the expected return on new drug development has been a disincentive to pharmaceuticals.
# In this project we exploit the poly-pharmacology of drugs to discover new indications via phenotypic screening of a panel of 19 well-characterized cell lines derived from solid tumors seen in children and adolescents. The goal is to identify approved drugs with previously unrecognized anticancer properties that has the potential to reveal new mechanisms and biological processes involved in carcinogenesis or drug resistance. We employed a titration-based paradigm (quantitative high-throughput screening or qHTS), where all compounds were tested at multiple concentrations for their effect on cell viability. Concentration-response curves (CRCs) were derived directly from the primary screen, and both potency and efficacy values were used to identify compounds with robust bioactivity profiles. We screened the NIH Chemical Genomics Center (NCGC) Pharmaceutical Collection (NPC) and Mechanism Interrogation Plate (MIPE) small molecule collections of approved and investigational compounds against these cell lines; and measured metabolically active cells after 48 hours of compound treatment as a proxy for cell viability.
# Assay Submitter: Nathalia J. Martinez, National Center for Advancing Translational Sciences, National Institutes of Health, Rockville, MD, USA; email: natalia.martinez@nih.gov
# [1] Shen, M et al. Quantitative high-throughput phenotypic screening of pediatric cancer cell lines identifies multiple opportunities for drug repurposing. Oncotarget 2017 Dec 19;9(4):4758-4772. PMID 29435139.
# The cells were obtained from University of North Carolina (UNC), Pediatric Preclinical Testing Program (PPT), and Coriell Institute (CI).
# qHTS cell viability assay:
# Cells were assayed in growth media at a density of 500-1,000 cells/well. Five microliters of cells were dispensed into 1,536-well, white, solid-bottom, TC-treated plates (Greiner Bio One) using a multidrop dispenser and incubated at 37 degrees C, 5% CO2, under a humidified atmosphere for 5 hours. Twenty-three nanoliters of compounds and controls (neutral control DMSO or positive control bortezomib at final concentration of 2.3 µM) were subsequently transferred by Kalypsys pintool. For primary screens, the MIPE collection was tested at 11-point dilutions (final concentrations range from 0.78 nM to 46 µM) and the NPC collection at 8-point dilutions (final concentrations range from 0.59 nM to 46 µM). Compounds tested in follow-up screens were assayed at 11-point dilutions. Cells were incubated for 48 hours, followed by addition of 3 µL of CellTiter-Glo (Promega). After a 15 min incubation at room temperature, samples were analyzed for luminescence intensity using a ViewLux High-throughput CCD imager equipped with clear filters.
# Potency means the concentration at half of the fitted maximal effect.
row,Compound,Potency
1,Cn1c(=O)c2c(ncn2CC2OCCO2)n(C)c1=O,inactive
2,NC(=O)NC(=O)Cc1ccccc1,inactive
3,CN1CCOC(c2ccccc2)c2ccccc2C1 (stereo not given),inactive
4,C=Cc1c(C)c2cc3[nH]c(cc4nc(cc5nc(cc1[nH]2)C(C)=C5CCC(=O)O)C(CCC(=O)O)=C4C)c(C)c3C=C,inactive
5,CN1[C@@H]2CC(OC(=O)[C@H](CO)c3ccccc3)C[C@H]1[C@@H]1O[C@@H]12 (stereo not given in full),inactive
6,CCN(CC)CCNC(=O)c1cc(Cl)c(N)cc1OC,inactive
7,O=C1O[C@H](CO)[C@@H](O)[C@H](O)[C@H]1O,inactive
8,N[C@@H](CSCCCO)C(=O)O,inactive
9,CCn1cc(C(=O)O)c(=O)c2cnc(N3CCNCC3)nc21,inactive
10,NC(=O)c1ncn([C@@H]2O[C@H](CO)[C@@H](O)[C@H]2O)n1,inactive
11,Nc1ccc(S(=O)(=O)Nc2ccccc2)cc1,inactive
12,COc1cc(C(=O)N2CCOCC2)cc(OC)c1OC,inactive
13,O=Cc1ccccc1C=O,inactive
14,CCCn1cnc2c1c(=O)n(CCCCC(C)=O)c(=O)n2C,inactive
15,COc1cc(C)c(Cc2cnc(N)nc2N)cc1OC,inactive
16,OC[C@H]1O[C@@H](O[C@@H]2[C@@H](CO)O[C@](O)(CO)[C@H]2O)[C@H](O)[C@@H](O)[C@H]1O,inactive
17,NC(=O)NNc1ccccc1,inactive
18,CCCCN1CCCC[C@H]1C(=O)Nc1c(C)cccc1C,inactive
19,Nc1ccc(S(=O)(=O)NC(=O)c2ccccc2)cc1,inactive
20,CCCCOC(=O)c1ccc(O)cc1,inactive

row,Compound,Potency
1,CC[C@H]1CN2CCc3cc(OC)c(OC)cc3[C@@H]2C[C@@H]1C[C@H]1NCCc2cc(OC)c(OC)cc21,0.433 µM (active)
2,CCCCC/C(C=O)=C\c1ccccc1,inactive
3,CCCc1c(OCCCCc2nn[nH]n2)ccc(C(C)=O)c1O,inactive
4,CCCCCCCCCCCCOS(=O)(=O)O,inactive
5,CN1CCC[C@@H]1Cc1c[nH]c2ccc(CCS(=O)(=O)c3ccccc3)cc12,inactive
6,CN1CCN(C2Cc3ccccc3Sc3ccc(Cl)cc32)CC1 (stereo not given),21.7 µM (active)
7,O=C(O)CC(O)C(=O)O (stereo not given),inactive
8,COc1ccc2cc1Oc1ccc(cc1)C[C@H]1c3c(cc4c(c3Oc3cc5c(cc3OC)CCN(C)[C@@H]5C2)OCO4)CCN1C,12.2 µM (active)
9,O=S(=O)(O)c1cc(I)c(O)c2ncccc12,inactive
10,CC(C)c1c(C(=O)Nc2ccccc2)c(-c2ccccc2)c(-c2ccc(F)cc2)n1CC[C@@H](O)C[C@@H](O)CC(=O)O,12.2 µM (active)
11,O=S(=O)(O)NC1CCCCC1,inactive
12,CCN(CC)CCCC(C)Nc1c2ccc(Cl)cc2nc2ccc(OC)cc12 (stereo not given),5.45 µM (active)
13,CN(C)CCOC(C)(c1ccccc1)c1ccccn1 (stereo not given),inactive
14,CCCCC(CC)COC(=O)c1ccccc1O (stereo not given),inactive
15,Nc1ncnc2c1ncn2[C@@H]1O[C@H](CO)[C@@H](O)[C@H]1O,inactive
16,CCOC(CN1CCN(CC(C)C(=O)c2ccccc2)CC1)c1ccccc1 (stereo not given),inactive
17,O=c1[nH]cnc2c1ncn2[C@@H]1O[C@H](CO)[C@@H](O)[C@H]1O,inactive
18,CCN(CC)CCNC(C(=O)OCCC(C)C)c1ccccc1 (stereo not given),inactive
19,C=CCn1c(=O)n([C@@H]2O[C@H](CO)[C@@H](O)[C@H]2O)c2nc(N)[nH]c(=O)c21,inactive
20,CC(O)CN(CCN(CC(C)O)CC(C)O)CC(C)O (stereo not given),inactive
